Shown are actives, neighbours in structure and some others; about 0.58% of the full set was active somewhere.
CatS block: inhibitors of human cathepsin S. P25774. recombinant cathepsin S, AMC dipeptide fluorescence, pooled mixtures. inhibition, %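 (tested at 5 µM per compound within 10-compound mixtures)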. 0.06% of 62,000 active; in the data active means inhibition above about 32%, passing the limit was not always enough;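 further: 0% = enzyme without compound and 100% = blank without enzyme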
Target sequence (P25774 115-331 limits assumed): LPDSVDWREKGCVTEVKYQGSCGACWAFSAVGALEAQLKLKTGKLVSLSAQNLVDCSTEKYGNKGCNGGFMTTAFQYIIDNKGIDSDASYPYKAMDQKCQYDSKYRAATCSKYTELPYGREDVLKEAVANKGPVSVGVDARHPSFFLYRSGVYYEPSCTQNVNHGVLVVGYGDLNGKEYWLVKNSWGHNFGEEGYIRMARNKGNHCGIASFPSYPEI
CatL inh: inhibitors of human cathepsin L; 0.17% of 58,000 active; inhibition, %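 (tested at 10 µM)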; purified cathepsin L, fluorogenic substrate, fluorescence; P07711; in the data active means inhibition above about 45%;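 further: 0% = enzyme with no compound and 100% = no enzyme blank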
CatB block: inhibitors of human cathepsin B; P07858; purified cathepsin B, fluorogenic substrate, fluorescence; inhibition, %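 (tested at 10 µM)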; 0.1% of 63,000 active; AID 453; in the data active means inhibition above about 21%;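 further: 0% = enzyme with no compound and 100% = no enzyme blank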
C1s block: human complement C1s inhibition; purified C1s, fluorogenic AMC substrate, pooled mixtures; mean inhibition % of two 10-compound mixtures (hits give high values), % at 5 µM (by protocol); 0.16% of 62,000 active; AID 538;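 active means inhibition above 20% in each of the two 10-compound mixture wells holding the compound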;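 further: 0% = enzyme wells lacking compound mixture and 100% = no-enzyme blank wells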
CatB mix inh: human cathepsin B inhibition by mixtures | P07858 | Purified cathepsin B, AMC dipeptide fluorescence, compound mixtures | inhibition, %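 (ten-compound pools at 5 µM per compound and 50 µM total)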 | 0.06% of 62,000 active; in the data active means inhibition above about 22%, passing the limit was not always enough;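 further: 0% = enzyme without compound and 100% = no enzyme blank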
Cathepsin G inh: cathepsin G (human) inhibition; inhibition, % at 5 µM (by protocol); purified enzyme, AMC-tetrapeptide fluorescence, pooled mixtures; 0.2% of 62,000 active;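 active means inhibition above 20% in each of the two mixture wells holding the compound; inactive means inhibition of 20% or less in either well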;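 further: 0% = enzyme control without mixture and 100% = blank lacking enzyme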
Target sequence (P08311 21-244 limits assumed): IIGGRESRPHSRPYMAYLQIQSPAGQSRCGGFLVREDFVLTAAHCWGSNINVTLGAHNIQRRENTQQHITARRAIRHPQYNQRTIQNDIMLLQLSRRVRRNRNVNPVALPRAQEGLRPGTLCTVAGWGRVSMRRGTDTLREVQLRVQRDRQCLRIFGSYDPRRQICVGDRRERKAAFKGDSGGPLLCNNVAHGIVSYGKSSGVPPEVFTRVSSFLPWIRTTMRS
Starred values were filed as active, the others as inactive; i = inactive; ? = inconclusive; . = no result given.

SMILES	CatS block	CatL inh	CatB block	C1s block	CatB mix inh	Cathepsin G inh
Cc1ccc(S(=O)(=O)NCC(=O)N2CCCCC2)cc1	-8	3	0	-65	-1	-6
COc1nc(N2CCCCCC2)nc(N2CCCCCC2)n1	-4	1	4	26	3	-9
CC(=O)c1cccc(NC(=O)Cn2cc3c(n2)CCCC3)c1	12	.	0	15	5	8
COc1ccc(OC)c(-c2cc(C(=O)Nc3c(C)nn(Cc4ccccc4)c3C)no2)c1	19	3	2	-18	0	50*
Cc1ccccc1OC(=O)CCC(=O)OCCCC(F)(F)C(F)(F)F	14	10	-4	-7	-3	0
Cc1oc2cc3c(C(=O)N4CCCCC4)c(C)oc3cc2c1C(=O)N1CCCCC1	7	29	-2	1	0	-4
CCN1CCN(Cc2cc(=O)oc3cc(C)cc(C)c23)CC1	3	-6	-2	7	-4	4
CCc1ccc(-c2cn(-c3nc(C)cc(C)n3)c(=N)o2)cc1	19	10	5	52*	5	8
Nc1nonc1-c1nc2ccccc2n1Cc1ccc(Cl)cc1	-2	30	8	13	22	8
O=C(NCC1CCCO1)C1c2ccccc2C(=O)N1C1CCCCCCC1 (configuration not stated)	10	7	-1	0	-3	1
O=c1c(-c2ccco2)[n+]([O-])c2ccccc2n1OCc1ccccn1	14	9	-1	29*	7	20
Nc1nonc1-c1noc(N2CCCCC2)n1	0	36	24*	2	6	5
Cc1noc(/C=C/N(C)C)c1S(=O)(=O)N1CCN(c2ccccc2)CC1	-3	53*	2	27	0	7
COc1ccc(C(=O)n2nc(C)cc2C)cc1Br	-5	-1	-1	-11	0	-4
Cc1nn(Cc2ccc(Cl)c(Cl)c2)c(C)c1NC(=O)c1cc(-c2ccc3c(c2)OCO3)on1	3	13	0	-25	-3	40*
C=COCCn1c(-c2nonc2N)nc2ccccc21	?	86*	15	4	55*	6
Cn1c(=O)c2cc(NC(=O)c3ccccc3Cl)c(=O)oc2n(C)c1=O	2	.	5	14	9	20*
O=C(Nc1ccc(OC(=O)c2ccco2)cc1)c1ccco1	12	3	3	30	2	0
O=c1[nH]c(CN2CCc3ccccc3C2)nc2ccccc12	-2	-1	-2	9	2	48*
Nc1nc(C(=O)N2CCOCC2)nn1C(=O)c1ccc(Cl)cc1	0	.	-3	32*	3	40*
CCOC(=O)CC(=O)CSc1ccc2nnc(-c3ccc(C)cc3)n2n1	4	-3	1	-5	6	9
O=C(CCCCn1c(=O)[nH]c2ccsc2c1=O)NCc1cccnc1	2	-1	0	13	25*	27
Clc1ccc(CSC2=NCCCN2)cc1Cl	4	6	-1	8	3	11
N#CCCN(C(=O)COC(=O)c1ccc2c(c1)NC(=O)CS2)c1ccc2c(c1)OCCO2	-8	-9	-4	-6	4	-4
O=C(CN1C(=O)C2CCc3[nH]c4ccccc4c3C2C1=O)N1CCCC1 (configuration not stated)	2	9	4	0	7	8
SMILES	CatS block	CatL inh	CatB block	C1s block	CatB mix inh	Cathepsin G inh
O=[n+]1c2c(n([O-])c3c1CCCC3)CCCC2	7	5	-3	-1	3	10
CCN(CC)c1ccc(/C=N/n2c(=S)[nH]nc(C)c2=O)cc1	-6	104*	7	12	2	6
Cc1nn(C)c(C)c1NC(=O)c1ccnn1C	-2	9	5	21*	4	15
COc1ccc(C(=O)n2ccc(C)n2)cc1Br	8	.	2	20	-2	21*
CC1(C)COCN1S(=O)(=O)c1ccc(C(=O)Nc2nnc(-c3ccc(Cl)s3)o2)cc1	3	8	1	23*	4	10
CCC(=O)Nc1ccc(C(=O)Nc2ccc3c(c2)OCO3)cc1	-6	-2	1	21*	5	16
COc1ccc(CNc2nc(-c3cccnc3)nn2C(=O)c2ccco2)cc1	-2	-6	1	0	-7	12
COC(=O)c1cc2ccsc2n1CC(=O)N1CCCc2ccccc21	-3	0	1	-5	2	6
COc1ccc(NC2=NCCC(=O)N2Cc2cccs2)cc1	-3	0	0	3	-2	10
COC(=O)C1=C(C)N(C)C(C)=C(C(=O)OC)C1c1ccccn1	-6	-1	2	14	3	9
COc1ccc(OCCOC(=O)c2cccc(-n3cnnn3)c2)cc1	3	-5	-10	4	6	10
CCN1CCc2c(sc(N)c2C#N)C1	-10	-19	-5	-48	-1	-6
COc1cc(OC)cc(OCC(O)Cn2cnc(-c3ccccc3)c2)c1 (configuration not stated)	-14	-5	6	17	8	14
O=S(=O)(c1ccccc1F)N(Cc1ccco1)Cc1nnc(-c2ccccc2Br)o1	-13	47*	-2	0	-3	-2
Cc1cc(=O)[nH]c(SCC(=O)c2ccc(C(C)C)cc2)n1	5	23	-3	57*	0	11
COc1ccc(C(=O)CSc2nc(C)cc(=O)[nH]2)cc1	-11	4	2	13	3	12
O=C(OCC(=O)N1CCOCC1)c1ccc[nH]c1=O	-6	4	0	4	2	2
CCS(=O)(=O)c1ccc(NC(=O)c2ccccc2Cl)c(O)c1	-15	6	0	-97	-12	-4
COc1ccc(C(=O)n2nnc3ccccc32)cc1Br	-5	-3	5	67*	8	20
Nc1nonc1-c1noc(CCCOc2ccc(Cl)cc2Cl)n1	-8	-5	1	11	2	9
COc1ccc(C(=O)n2nc(-c3ccco3)nc2SC)cc1OC	-2	.	7	70*	3	40*
COc1ccc(C(=O)N(CC(=O)NC(C)(C)C)c2ccc3c(c2)OCCO3)cc1OC	-27	2	-1	-209	-16	-23
Cc1cccc(NC(=O)CCn2nc(C)cc2C)c1	1	59*	2	3	-4	0
Nc1nc2n(n1)C1(CCCCC1)C1=C(CCCC1)N2	13	4	39*	-20	69*	-8
O=C(Nc1ccccc1C(F)(F)F)N1CCCCCC1	0	-11	-4	3	39	-5
COC(=O)c1ccc2c(c1)NC(=O)C(N1CCCC1)S2 (configuration not stated)	5	63*	6	-14	2	9
Cc1cc(SCC#N)n2nc(C)c(-c3ccccc3)c2n1	1	48*	1	2	-3	4
COc1ccc(-c2nnc(NC(=O)c3ccc(S(=O)(=O)N4COCC4(C)C)cc3)o2)cc1	10	18	4	12	-1	1
CCOC(=O)c1cc(-c2cccs2)nc2onc(C)c12	-20	i	0	-46	-5	-7
O=C(NCc1cccs1)c1cc(-c2cccs2)on1	1	7	2	12	0	34*
